# TSG101-PTAP inh: blocks PTAP/TSG101 interaction to inhibit HIV-1 budding | Q99816 | Fluorescence polarization, FITC-PTAP peptide / Tsg101 binding | Potency, µM (top dose mostly 115 µM), inactives show at the highest dose activity change, negative = inhibition, most hits filed as inhibitors | 340,000 tested, under 10 active | AID 493005; active means well fitted inhibition curve with a large enough effect in the main read-out, with a control signal flat, not every such curve was filed as active; inconclusive means small, poorly fitted or top-dose-only effect, or effect the other way, or a change in a side signal; inactive means no such curve, though single readings can be large or run the other way; further: % of control where 0% means no effect
# Target sequence (Q99816 whole entry, looked up): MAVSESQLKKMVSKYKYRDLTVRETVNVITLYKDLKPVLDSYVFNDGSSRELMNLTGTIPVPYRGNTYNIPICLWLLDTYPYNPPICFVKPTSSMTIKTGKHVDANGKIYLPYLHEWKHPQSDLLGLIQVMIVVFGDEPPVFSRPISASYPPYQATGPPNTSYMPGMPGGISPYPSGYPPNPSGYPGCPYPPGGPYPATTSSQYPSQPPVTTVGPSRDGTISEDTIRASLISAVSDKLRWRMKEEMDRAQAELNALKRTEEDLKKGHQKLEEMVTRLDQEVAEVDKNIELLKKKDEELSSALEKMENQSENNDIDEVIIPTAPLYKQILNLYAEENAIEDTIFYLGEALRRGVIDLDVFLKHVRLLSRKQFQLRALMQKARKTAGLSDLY
#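 Compounds were pin-transferred onto Tsg101 binding domain (10 uM final) in HEPES pH 7.5 buffer, then FITC-PTAP peptide was added at 50 nM final. After 20 min at RT, polarization reported peptide displacement across a qHTS concentration series.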
# MCF10A rereplic: induces DNA re-replication in MCF 10a normal breast cells; AID 624296; Potency, µM (titrated, usually from 46.1 µM), without a hit: at the top dose activity, positive = re-replication, hits mostly activators; MCF 10A DNA re-replication, Hoechst nuclear intensity, 48 h; hit rate 2.9% among 350,000; further: % of control where 0% means no effect; nearly all actives have a fitted effect of over 50% in size
# KB-V1 cytotox: kills drug-selected multidrug resistant KB-V1 cells; AID 1347076; Potency, µM (series often up to 46.1 µM), hits mostly cytotoxic; hit rate 3.4% among 400,000; KB-V1 MDR cells viability, CellTiter-Glo, 72 h; further: on the % scale 0 is the no-effect control and ±100 the full control effect; nearly all actives have a fitted effect of over 60% in size
#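 Compound-treated KB-V1 multidrug-resistant cells, 72 h, 37 degrees C; viability by CellTiter-Glo. Fitted qHTS curves give the values.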
# SW480 rereplic: inducers of DNA re-replication in SW480 colon cancer cells; SW480 DNA re-replication, Hoechst DNA content imaging, 48 h; Potency, µM (top dose mostly 46.1 µM), without a hit: at the highest dose re-replication activation, actives largely listed as activators; hit rate 1.8% among 340,000; AID 624297; further: % of control where 0% means no effect; nearly all actives have a fitted effect of over 55% in size
#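 Quantitative HTS format with DMSO vehicle controls; 48 hr drug incubation at 37 C, then 40 min Hoechst staining and scanning imager measurement at 405 nm excitation.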
# KB-3-1 tox: kills parental KB-3-1 adenocarcinoma cells | KB-3-1 viability, CellTiter-Glo ATP luminescence, 72 h | Potency, µM (series often up to 46.1 µM), most hits filed as cytotoxic | hit rate 1.4% among 400,000; further: on the % scale 0 is the no-effect control and ±100 the full control effect; nearly all actives have a fitted effect of over 60% in size
#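 Here the drug-naive KB-3-1 line serves as comparator for MDR sub-line selectivity; cells received compound titrations, 72 h at 37 °C, then CellTiter-Glo readout.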
# RGS4 inhibitor: inhibitors of human regulator of G protein signaling 4; Potency, µM (titrated, usually from 114 µM), inactives show at the highest dose activity change, negative = inhibition, hits mostly inhibitors; P49798; Transcreener GDP fluorescence polarization, RGS4-accelerated GTP hydrolysis; AID 504845; hit rate 0.039% among 390,000; further: on the % scale 0 is the no-effect control and ±100 the full control effect; nearly all actives have a fitted effect of over 75% in size
# Target sequence (P49798 whole entry, looked up): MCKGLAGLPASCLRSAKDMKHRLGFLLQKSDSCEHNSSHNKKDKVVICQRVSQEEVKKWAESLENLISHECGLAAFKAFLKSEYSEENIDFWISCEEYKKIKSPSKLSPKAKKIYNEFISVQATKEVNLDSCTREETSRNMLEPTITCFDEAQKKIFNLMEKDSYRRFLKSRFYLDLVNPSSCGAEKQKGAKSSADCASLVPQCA
#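 MLSMR compounds (23 nl, pin-transferred) preincubated 10 min at room temperature with a 500nM (2x) first reagent, then RGS4 at 900nM (2x) plus Transcreener GDP mix added; fluorescence polarization (620/688 nm) read before and after 90 min at 30 °C.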
# * marks the source's active call; other numbers are inactive results; i = inactive; ? = inconclusive; / = not tested or not shown; [ ] = remark or other dose. Hits are enriched below; roughly 6.6% of the tested compounds scored in any of these assays. Unless noted, the call rests on the fitted dose curve; in most records, active means well fitted curve in the direction sought with a large enough effect; inconclusive means small, poorly fitted or top-dose-only effect, or another doubt; inactive means no such curve, though single readings can be large; an effect the other way counts as inactive or inconclusive. Potency means the concentration at half of the fitted maximal effect.
SMILES,TSG101-PTAP inh,MCF10A rereplic,KB-V1 cytotox,SW480 rereplic,KB-3-1 tox,RGS4 inhibitor
CC(=O)Nc1ccc(S(=O)(=O)N2CCC(n3c(C)nc4cccnc43)CC2)cc1,/,/,i,/,i,18%
Cc1cccc(N2CCN(C(=O)CN3C(=O)COc4ccc(S(=O)(=O)N5CCCC5)cc43)CC2C)c1 (configuration not stated),/,/,?,/,?,-9%
C/C(=N/NC(=O)c1ccco1)c1cccc(NC(=O)c2ccc(C)o2)c1,0%,28%,i,0%,i,-22%
Cc1ccc(Nc2nnc(SC/C(O)=C(\C#N)c3nc4ccccc4[nH]3)s2)c(C)c1,-6%,?,i,10%,i,-41%
CC(=O)Oc1ccc(C(=O)Nc2ccc3c(c2)OCCO3)cc1,0%,?,?,1%,?,8%
CC(=O)c1cccc(NC(=O)c2ccc(-c3ccccc3[N+](=O)[O-])o2)c1,0%,18µM*,?,-2%,i,-4%
Oc1ccc2ccccc2c1/C=C/c1ccc2c(Br)cc(Br)c(O)c2n1,1%,8.2µM*,4.1µM*,18µM*,?,-39%
CCC(O)c1nc2ccccc2n1Cc1cc(C)ccc1C (configuration not stated),/,/,/,/,/,-8%
CC1=NN(C(N)=S)C(=O)C1N=Nc1ccc(Cl)cc1 (configuration not stated),-4%,9%,?,18µM*,?,?
CCN(C(=O)c1cccn(Cc2cccc(Cl)c2)c1=O)c1ccccc1,/,/,?,/,i,-11%
CC(C)CC(=O)NC1(C(F)(F)F)C(=O)Nc2c1c(=O)[nH]c(=O)n2-c1ccccc1 (configuration not stated),/,/,i,/,i,2%
Cc1ccc(S(=O)(=O)CS(=O)(=O)c2ccc(C)cc2)cc1,-1%,-1%,?,-2%,i,-29%
CCc1ccc([C@@H]2CC=C(C(=O)O)[C@H](c3ccc(Cl)cc3)N2S(=O)(=O)c2ccc(C)cc2)cc1,-1%,13µM*,i,-13%,i,-3%
CCN(CC)S(=O)(=O)c1ccc(Cl)c(NC(=O)COC(=O)c2cccn2C)c1,4%,2%,15µM*,3%,i,7%
Cc1c(Cl)ccc2sc(N3CCN(C(=O)C4CC4)CC3)nc12,/,/,i,/,i,-32%
O=C(Nc1ccc(OC(F)F)c(Cl)c1)C(c1ccccc1)c1ccccc1,1%,2.3µM*,?,17%,?,5%
O=S(Cc1ccc(Br)cc1)Cc1nnc(SCc2c(Cl)cccc2Cl)n1-c1ccccc1 (configuration not stated),-3%,?,0.82µM*,-3%,i,1%
O=C(c1cccc2ccccc12)N1CCN(S(=O)(=O)c2ccccc2)CC1,/,/,i,/,i,6%
CCOC(=O)N1CCC(Nc2nc3ccccc3n3nnnc23)CC1,-6%,?,2.3µM*,8%,i,17%
Cc1cccc(OC(C)C(=O)Nc2ncn[nH]2)c1 (configuration not stated),/,/,i,/,i,-3%
CCOC(=O)C1=C(COC(=O)CCOc2ccc(C)cc2)NC(=O)NC1C (configuration not stated),0%,18µM*,i,?,i,-26%
O=c1[nH]cc(CCc2ccccc2)c2ncncc12,/,/,/,/,/,17%
Nc1nc(SCc2nc(-c3ccccc3)no2)[nH]c(=O)c1-c1ccccc1,0%,13%,18µM*,10%,i,14%
O=C1CC(c2ccccc2)=Nc2ccc(Br)cc2N1,3%,4%,15µM*,?,?,-36%
CCc1ccc(C2=NN(C(C)=O)C(c3ccco3)C2)cc1 (configuration not stated),-5%,?,i,9%,?,-30%
SMILES,TSG101-PTAP inh,MCF10A rereplic,KB-V1 cytotox,SW480 rereplic,KB-3-1 tox,RGS4 inhibitor
CN(C)C1=NCCN1CCC1CCCC1,-1%,3%,i,-23%,i,-3%
COCCCn1c(C(=O)N2CCOCC2)cc2c(=O)n3ccccc3nc21,-5%,-9%,i,-4%,i,-2%
S=c1[nH]nc(C2CCCCC2)n1/N=C/c1ccc(Cl)cc1,-6%,?,i,?,i,-16%[56.9 µM]
O=S(=O)(O)c1ccc(N2N=C(c3ccccc3)CC2c2ccccc2)cc1 (configuration not stated),-18%,15%,i,15µM*,i,3%[11.4 µM]
CCOc1ccc(NC(=O)CN(C)C(=O)c2cc(-c3ccc(OC)cc3)nc3ccccc23)cc1OCC,-1%,16µM*,?,3%,i,-6%
Cc1c(CNCc2ccc(OC(C)C)cc2)c(C(=O)O)c(C)n1Cc1ccc(Cl)cc1,/,/,i,/,?,-5%
O=C(/C=C/c1cccc(F)c1)OCC(=O)N1CCCC1,2%,?,i,8.2µM*,i,-13%
Cc1ccc(N=Nc2c(=O)[nH]n3c(C)cc(C)nc23)cc1,-4%,0%,i,-3%,i,-12%
Cc1nc(COC(=O)c2ccc(CO)cc2)cs1,-3%,2%,i,2%,i,-31%
COc1ccc2oc3cc(C)[n+]([O-])c(-c4ccc(Cl)cc4)c3c2c1,1%,17%,?,-1%,?,-5%
O=C(NCc1ccccn1)c1cc(-c2ccc(-c3ccccc3)cc2)nc2ccccc12,1%,?,i,-132%,i,-3%
Cc1cc(S(=O)(=O)Nc2c(C)nn(C)c2C)c(Cl)cc1Cl,-15%,-11%,18µM*,?,?,11%
CC(=O)Oc1ccc(N(c2ccccc2)S(=O)(=O)c2ccc(C)cc2)cc1,0%,?,15µM*,?,?,2%
Cc1nn(Cc2ccccc2)c(Cl)c1C(=O)OCc1nnc(-c2ccc(Cl)cc2)o1,-5%,15%,i,-5%,i,-27%
